According to PubChem BioAssay AID602357 (National Center for Advancing Translational Sciences (NCATS), 2012):
Results filed as inconclusive are left out. Activity calls are given as the source filed them. Calls come from the whole dose curve; as a rule, active = well fitted inhibition curve with a large enough effect; inconclusive = small, poorly fitted or top-dose-only effect; inactive = no such curve, though single readings can be large or run the other way.

Each compound was assayed against Luciferin 4-monooxygenase (Photinus pyralis) (UniProt P08659) (assay: FLuc inhibitory activity for the follow-up compounds in a biochemical assay with Km concentrations of substrate). Conditions: purified FLuc, Km substrates, luminescence; series mostly up to 57.5 µM; activity change, negative = inhibition: at the top concentration.
Excerpt: NCGC Assay Overview: Firefly (Photinus pyralis) luciferase is one of the most commonly used transcriptional reporters. It is considered one of the more dynamically responsive reporters - that is, responsive to changes in reporter transcription - as it requires no post-translational modifications and is enzymatically active directly after protein synthesis (Wood, 1998). With no endogenous expression in mammalian cells and without the requirement of external excitation, it offers very little background signal, thus generally providing excellent signal to background for most assays. Previous profiling work to determine the prevalence of compounds that affect FLuc enzymatic activity (PubChem AID 411) identified that ~3% of the MLSMR library (then at ~72K) inhibited FLuc. […] Of the compounds identified in this profile that inhibited FLuc, 151 compounds were selected for further analysis, in an effort to better understand their mode of inhibiting FLuc. The assay described here confirms the FLuc inhibitory activity of the 151 compounds.
NCGC Assay Protocol Summary: Reagents: 50mM Tris acetate, pH 7.5; 10mM Mg acetate; 10uM D-luciferin (Sigma #L9504); 10uM ATP; 0.01% Tween-20; 0.05% BSA; 10nM P. pyralis luciferase (Sigma #L9506) Control compounds used were two known firefly luciferase inhibitors (3-(5-(3-chlorophenyl)-1,2,4-oxadiazol-3-yl)benzoic acid and 5-(2-fluorophenyl)-3-phenyl-1,2,4-oxadiazole), and DMSO. Three microliters containing firefly luciferase substrates in buffer (final concentrations: 50mM Tris acetate, pH 7.5, 10mM Mg acetate, 0.01% Tween-20, 0.05% BSA, 10uM D-luciferin, and 10uM ATP) are dispensed into each well of a Greiner white, solid-bottom 1536-well format plate using a flying reagent dispenser (FRD). These assay plates were then treated with 23nL of compound or DMSO using a Kalypsys pin tool, which allows for delivery of a 12-point intraplate titration of each compound to the assay plate (quantitative HTS), with a final compound concentrations ranging from approximately ~60uM to 0.3nM. One microliter of firefly luciferase in 500mM Tris-acetate buffer was then delivered by FRD to each well for a final enzyme concentration of 10nM. Luciferase activity was then measured using a ViewLux CCD imager (PerkinElmer), with an average exposure time of 2-30 seconds (2X binning, medium/high gain).

Chain of Luciferin 4-monooxygenase (Photinus pyralis) (P08659 whole entry, looked up): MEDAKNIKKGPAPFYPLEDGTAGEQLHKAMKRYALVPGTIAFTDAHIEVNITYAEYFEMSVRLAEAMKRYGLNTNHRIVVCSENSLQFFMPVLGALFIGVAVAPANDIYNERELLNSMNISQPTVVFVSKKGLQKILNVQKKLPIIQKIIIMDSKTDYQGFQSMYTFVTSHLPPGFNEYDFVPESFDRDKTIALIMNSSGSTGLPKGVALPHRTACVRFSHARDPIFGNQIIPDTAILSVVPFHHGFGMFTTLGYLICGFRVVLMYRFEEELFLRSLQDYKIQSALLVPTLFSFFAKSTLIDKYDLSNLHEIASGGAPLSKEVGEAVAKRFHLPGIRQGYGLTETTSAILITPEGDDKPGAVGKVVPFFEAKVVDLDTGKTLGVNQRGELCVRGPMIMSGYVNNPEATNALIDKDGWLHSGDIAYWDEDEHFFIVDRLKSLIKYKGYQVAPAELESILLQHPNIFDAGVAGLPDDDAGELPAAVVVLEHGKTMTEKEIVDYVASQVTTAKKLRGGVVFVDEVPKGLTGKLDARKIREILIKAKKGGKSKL

`CN(C)S(=O)(=O)c1ccc(C(=O)Nc2ccccc2C(=O)O)cc1` was tested. Which Potency did it give?
The Potency was 13 µM (active).

With `COc1ccc(CC(=O)Nc2cccc(C(=O)Nc3ccccc3C(=O)O)c2)cc1OC` as the compound, how does the Potency read?
Its Potency is 41.1 µM (active).

How did the Potency turn out when `c1ccc2sc(-c3ccc4c(c3)OCO4)nc2c1` was run?
Its Potency is 0.326 µM (active).

Which Potency does the source give for `Cc1c(NC(=O)c2cccs2)cccc1-c1nc2ccccc2s1` here?
The Potency was 4.11 µM (active).

For `O=C(Nc1ccccc1C(=O)O)c1ccc(NC(=O)C2CC2)cc1`, which Potency is on record?
The Potency was 2.59 µM (active).

For `O=C(Nc1c(Cl)cc(Cl)cc1-c1nc2ccccc2s1)c1ccc(Br)o1`, which “activity change, negative = inhibition” value is on record?
Its value is -2.8% (inactive).

With `Cc1cccc(C(=O)Nc2ccccc2C(=O)Nc2ccc(C(=O)O)cc2)c1` as the compound, how does the Potency read?
The Potency was 11.6 µM (active).

With `Cc1ccc(S(=O)(=O)N2CCOCC2)cc1C(=O)Nc1ccccc1C(=O)O` as the compound, how does the “activity change, negative = inhibition” value read?
Its value is -19.3% (inactive).

For `O=C(Nc1ccccc1C(=O)O)c1cccc(S(=O)(=O)N2CCCC2)c1`, which Potency is on record?
Its Potency is 13 µM (active).

`O=C(Nc1ccccc1-c1nc2ccccc2s1)c1ccc(Br)o1` was tested. Which “activity change, negative = inhibition” value did it give?
The value was -1.3% (inactive).

Which “activity change, negative = inhibition” value does the source give for `O=C(O)c1ccc(NC(=O)c2cccc(C(=O)Nc3ccc(C(=O)O)cc3)c2)cc1` here?
Its value is -8.45% (inactive).

With `Nc1ccc(-c2nc3ccc(N)cc3s2)cc1` as the compound, how does the Potency read?
Its Potency is 0.326 µM (active).

With `COc1ccc2nc(NC(=O)c3ccccc3C(=O)O)sc2c1` as the compound, how does the Potency read?
The Potency was 18.3 µM (active).

Which Potency does the source give for `COc1ccc2nc(NC(=O)c3ccc([N+](=O)[O-])o3)sc2c1` here?
Its Potency is 3.66 µM (active).

`Cn1c(N/N=C/c2cc3ccccc3nc2Cl)nc2ccccc21` was tested. Which Potency did it give?
The Potency was 0.058 µM (active).

With `O=C(O)c1ccc(NC(=O)c2ccccc2NC(=O)c2ccccc2Br)cc1` as the compound, how does the Potency read?
The Potency was 23.1 µM (active).

For `O=C(Nc1ccccc1C(=O)Nc1ccccc1C(=O)O)c1ccccc1`, which Potency is on record?
Its Potency is 16.3 µM (active).

`COc1ccc(C(=O)Nc2cccc(C(=O)O)c2)cc1S(=O)(=O)N1CCCC1` was tested. Which Potency did it give?
The Potency was 5.17 µM (active).

Which Potency does the source give for `O=C(O)c1cccc(NC(=O)c2cccc(S(=O)(=O)N3CCc4ccccc4C3)c2)c1` here?
The Potency was 36.6 µM (active).

Which Potency does the source give for `O=C(Cc1ccccc1)Nc1ccc(C(=O)Nc2ccccc2C(=O)O)cc1` here?
Its Potency is 20.6 µM (active).

Which Potency does the source give for `O=C(Nc1ccccc1C(=O)O)c1cccc(NC(=O)c2ccc(Br)o2)c1` here?
Its Potency is 23.1 µM (active).

How did the Potency turn out when `Nc1ccc(C(=O)Nc2ccccc2C(=O)O)cc1` was run?
The Potency was 7.3 µM (active).

Which Potency does the source give for `COc1ccc2nc(NC(=O)Cc3cccs3)sc2c1` here?
Its Potency is 7.3 µM (active).

Which “activity change, negative = inhibition” value does the source give for `Cc1ccc(S(=O)(=O)N2CCN(C(=O)c3ccccc3-c3nc4ccccc4s3)CC2)c(C)c1` here?
Its value is -4.09% (inactive).

Which Potency does the source give for `Cc1ccc2sc(-c3ccc(N)cc3)nc2c1` here?
The Potency was 0.183 µM (active).

With `CN=c1scc(-c2ccccc2F)n1/N=C/c1ccc[nH]1` as the compound, how does the Potency read?
The Potency was 0.0461 µM (active).

For `Oc1ccc(-c2nc3ccccc3s2)c(O)c1`, which Potency is on record?
Its Potency is 6.51 µM (active).

For `Cc1ccc(C(=O)Nc2ccccc2C(=O)O)cc1S(=O)(=O)N1CCCCCC1`, which Potency is on record?
Its Potency is 1.83 µM (active).

For `O=C(Nc1ccccc1C(=O)O)c1ccccc1`, which Potency is on record?
Its Potency is 32.6 µM (active).

How did the Potency turn out when `O=C(Nc1ccccc1C(=O)O)c1cccc(NC(=O)c2ccco2)c1` was run?
The Potency was 18.3 µM (active).

`O=C(O)c1cccc(NC(=O)c2ccc(COc3ccc(Cl)cc3)cc2)c1` was tested. Which Potency did it give?
Its Potency is 3.66 µM (active).

With `Nc1cccc(-c2nc3ccc(N)cc3s2)c1` as the compound, how does the Potency read?
The Potency was 0.366 µM (active).

Which Potency does the source give for `COc1ccc2nc(NC(=O)c3ccc4ncsc4c3)sc2c1` here?
Its Potency is 1.63 µM (active).

For `Cc1ccc(C(=O)Nc2ccc(C(=O)O)cc2)cc1S(=O)(=O)NCc1ccccc1`, which “activity change, negative = inhibition” value is on record?
Its value is 3.69% (inactive).

`Cc1ccc(C(=O)Nc2cccc(C(=O)O)c2)cc1` was tested. Which Potency did it give?
Its Potency is 0.0326 µM (active).

Which Potency does the source give for `Cc1c(NS(C)(=O)=O)cccc1-c1nc2ccccc2s1` here?
Its Potency is 8.19 µM (active).

With `COc1ccc2nc(NC(=O)CCc3ccc(OC)c(OC)c3)sc2c1` as the compound, how does the “activity change, negative = inhibition” value read?
The value was 3.41% (inactive).

Which Potency does the source give for `Cc1ccc2sc(-c3ccc(NC(=O)c4cc(-n5cnnc5)ccc4Cl)cc3)nc2c1` here?
The Potency was 6.51 µM (active).

How did the “activity change, negative = inhibition” value turn out when `CCOC(=O)N1CCN(CC(=O)Nc2nc3ccc(OC)cc3s2)CC1` was run?
The value was -13.5% (inactive).

For `O=C(O)c1ccc(NC(=O)c2cc(S(=O)(=O)N3CCCCC3)c(Cl)cc2Cl)cc1`, which “activity change, negative = inhibition” value is on record?
The value was 8.63% (inactive).
